# From PubChem BioAssay (NCI)
# Where “and” joins values, the source holds several entries; their conditions need not be identical. Identical values can stand only once. About 83,000 compounds went through this panel and 20% of them were active in at least one assay; those are over-represented in the sample as a whole.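 For each line, cells grew in 96-well plates with the test compound present at a single concentration for 48 hours.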 Unmarked numbers belong to inactive results. Calls of active or inactive are those of the source. The calls were made as follows: active = growth percent below 10; inactive = the rest.
# Test system: SR leukemia
# Assay: NCI-60 one-dose screen, 48 h (100 = growth as untreated, 0 = no growth, -100 = all killed)
# Details: 10 µM unless noted
row,SMILES,growth
1,CN1CCN(CCCN2c3ccccc3Sc3ccc(Cl)cc32)CC1,74.7%
2,O=C(c1cccc(Br)c1)N1CCN(c2ccnc3cc(Cl)ccc23)CC1,118%
3,N#CSc1c[nH]c2ccc(/C=C/C(=O)/C=C(/C=C/c3ccc4[nH]cc(SC#N)c4c3)OB(F)F)cc12,-25.1% (active)
4,COc1cc(Nc2nc3ccccc3cc2C(=O)Nc2ccc(F)c(F)c2)cc(OC)c1OC,29.6%
5,CCOC(=O)CC1CSC(c2cccc(Cl)c2)=N1 (centres undefined),92%
6,CC/C=C\C/C=C\C[C@H](O)C/C=C1/C(=O)C=C[C@@H]1C/C=C\CCCC(=O)OC,0.0807% (active)
7,CCCCCCNC(=O)Oc1ccc(/C(=C(/CC)Cc2ccccc2)c2ccc(OCCCN(C)C)cc2)cc1,-9.68% (active)
8,NC(N)=NC(N)=NCCCc1ccco1,110%
9,O=C(N=Nc1c(O)[nH]c2ccccc12)Nc1ccccc1Cl,77.1%
10,O=C(N/N=C/c1ccc(O)cc1O)c1cccc(Nc2ccnc(C(F)(F)F)c2)c1,21.7%
11,O=C(Nc1ccc2ccccc2c1)c1cc2ccccc2cc1O,82%
12,Cc1ccc(-c2nc3nc(-c4ccccc4)nc(N4CCN(S(=O)(=O)c5ccccc5)CC4)c3o2)cc1,104%
13,Cn1cc(C2=C(c3cccc4ccccc34)C(=O)NC2=O)c2cc(Br)ccc21,60.8%
14,CC[C@@H]1NC(=O)[C@H]([C@H](O)[C@H](C)C/C=C/c2ccc(CN3C(=O)C(C)=C(C)C3=O)cc2)N(C)C(=O)[C@H](C(C)C)N(C)C(=O)[C@H](CC(C)C)N(C)C(=O)[C@H](CC(C)C)N(C)C(=O)[C@@H](C)NC(=O)[C@H](C)NC(=O)[C@H](CC(C)C)N(C)C(=O)[C@H](C(C)C)NC(=O)[C@H](CC(C)C)N(C)C(=O)CN(C)C1=O,46.9%
15,O=C1/C(=C/c2ccc(F)c(F)c2)CN(C(=O)C(Cl)Cl)C/C1=C\c1ccc(F)c(F)c1,-21.2% (active)
16,O=C1C(c2c[nH]c3ccccc23)=C(c2coc3cc(Br)ccc23)C(=O)N1O,90.5%
17,CC1=CC(C)(C)NC(=S)N1c1ccc(Cl)cc1,97.8% and 93%
18,O=C1/C(=C/c2ccccc2)CN(C(=O)C(Cl)Cl)C/C1=C\c1ccccc1,-4.98% (active)
19,CC(=O)N1N=C(c2ccc(Nc3nc(Nc4ccc(F)cc4)nc(Nc4ccc(Cl)cc4)n3)cc2)CC1c1ccc(N(C)C)cc1 (centres undefined),-9.66% (active)
20,CCCN1C(=O)/C(=c2\sc3n(c2=O)NC2C(N=3)N(CC)C(=O)N2CC)c2ccccc21 (centres undefined),30.6%

row,SMILES,growth
1,CONC1=Nc2cc(NC(N)=NCc3ccccc3)c(N(C)C3CCCCC3)cc2OC1,-12.1% (active)
2,Cc1c(CC(=O)OCCO)cc(-c2ccc(Cl)cc2)n1-c1ccccc1,91.2%
3,COc1cc(/C=C2\CCC/C(=C\c3cc(CN4CCCC4)c(O)c(OC)c3)C2=O)cc(CN2CCCC2)c1O,8% (active)
4,Fc1ccccc1-c1cnn2cc(-c3ccccc3)cnc12,81.8%
5,CC(C)(C)c1cc(NC(=O)Nc2ccc(-c3cn4c(n3)sc3cc(OCCN5CCOCC5)ccc34)cc2)no1,9.24% (active) and 1.25% (active)
6,COc1ccc(/C=N/NC(=O)CN2CCN(c3cc4c(cc3F)c(=O)c(C(=O)O)cn4C3CC3)CC2)cc1O,80.2%
7,NNCCc1ccccc1,106% and 104%
8,CNC(=O)c1cc(Oc2ccc3nc(NC(=O)Nc4ccc(C(F)(F)F)cc4)sc3c2)ccn1,70.6%
9,CC1=C2[C@@H](CC1)[C@]1(C)O[C@@](C3CC3)(C[C@H]1OC(=O)CO)[C@H]2OC(=O)/C=C/c1ccccc1,80.4%
10,O=C(c1ccc(Nc2nccc(NCCCNc3ccnc4cc(Cl)ccc34)n2)cc1)N1CCCCC1,-2.26% (active)
11,CCN(CC)CC#CCOC(=O)[C@]1(C)CCC[C@]2(C)c3ccc(C(C)C)cc3CC[C@@H]12,79.3%
12,Nc1nc2ccccc2c2c(=O)c3ccc(Cl)cc3sc12,84.4%
13,Nc1nc2c(s1)CCc1cn(S(=O)(=O)c3ccccc3)cc1-2,75.2% and 92.8%
14,COc1cccc(NC(=O)c2sc3nc(C)c(C(O)c4ccccc4)cc3c2N)c1 (centres undefined),6.69% (active)
15,CC12OC(CC(O)C1O)n1c3ccccc3c3c4c(c5c6ccccc6n2c5c31)C(=O)N(CCN1CCOCC1)C4=O (centres undefined),1.71% (active)
16,Cc1c(O)c(O)cc2c3c(oc12)CC(c1ccc2c(c1)OCO2)CC3=O (centres undefined),75.6%
17,N#CC1=C(N)Oc2c(sc3c(Br)cccc23)C1c1ccccn1 (centres undefined),12.7%
18,COc1cc2nc3cc([N+](=O)[O-])ccc3c(NCCNCC(C)(C)O)c2cc1OC,-12.2% (active)
19,CCOc1ccccc1NC(=O)c1cc2ccccc2cc1O,45.5%
